HT1080 IDH1KD tx – kills HT-1080 cells with IDH1 knockdown. HT-1080 IDH1 knockdown viability, ATP luminescence, 48 h. Potency, µM (top dose mostly 46.1 µM), for the others: top-dose activity, negative = toxicity, usual class: cytotoxic. hit rate 2% among 360,000. AID 686971;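 further: potency means the concentration at half of the fitted maximal effect; 0% = DMSO wells and -100% = cell-free medium wells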
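CellTiter-Glo luminescence after 48 h compound exposure at 37 degrees C of IDH1-knockdown HT-1080 cells in 5% FBS RPMI. %Activity scaled between DMSO wells and cell-free media wells, with curves fitted and assigned curve classes.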
HT1080-NT tox – kills 2HG-producing HT-1080-NT fibrosarcoma cells. hit rate 1.6% among 360,000. AID 686970. Potency, µM (titrated, usually from 46.1 µM), for inactives: at the highest dose activity, negative = less viability, usual class: cytotoxic. HT-1080-NT fibrosarcoma viability, CellTiter-Glo ATP luminescence, 48 h;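 further: NT is the 2HG producing partner of a matched IDH1 knockdown line; potency means the concentration at half of the fitted maximal effect; 0% = DMSO-treated cells and -100% = media-only wells without cells; nearly all actives have a fitted effect of over 55% in size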
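Compounds were tested in concentration-response format on HT-1080-NT cells for 48 hours at 37 degrees C. Cell viability came from CellTiter-Glo luminescence; curves were classified by r2, response magnitude and activity.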
DT40 TDP1 CPT – DT40-hTDP1 cell growth loss with CPT; Potency, µM (doses to about 46.2 µM), without a hit: top-dose activity change, negative = growth inhibition, hits mostly inhibitors; hit rate 12% among 420,000; chicken DT40 Tdp1-/-;hTDP1 cells + 20 nM CPT, ATP luminescence, 48 h; AID 686979; further: potency means the concentration at half of the fitted maximal effect; nearly all actives have a fitted effect of over 55% in size
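Cell growth measured by CellTiter-Glo luminescence after a minimum 48 h, 37 C compound exposure with 20 nM CPT in Tdp1-knockout DT40 cells stably expressing hTDP1, seeded 400/well; qHTS titration format.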
IL1B secr inh – blocks inflammasome-driven IL-1 beta release. THP-1 LPS/ATP IL-1B secretion, AlphaLISA, 16 h; hits give low values. activity change, % at 57.5 µM. hit rate 4.7% among 360,000. AID 743279; in the data active means activity change below about -50%; inconclusive means mostly about -30% to -49%
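Secreted IL-1B measured by AlphaLISA bead assay after 16 h compound exposure of THP-1 cells; compounds (final up to 57.5 uM) added 1 h before LPS (250 ng/mL) and ATP (1.25 mM) stimulation; lower signal means less secretion.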
TDP1 cell noCPT – qHTS for Inhibitors of human tyrosyl-DNA phosphodiesterase 1 (TDP1): qHTS in cells in absence of CPT | DT40 Tdp1-/- hTDP1 cells, no CPT, ATP luminescence, 48 h | Potency, µM (top dose mostly 46.2 µM), without a hit: at the top dose activity change, negative = growth inhibition, most hits filed as inhibitors | hit rate 15% among 420,000; further: potency means the concentration at half of the fitted maximal effect; nearly all actives have a fitted effect of over 55% in size
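Growth kinetics read by CellTiter-Glo luminescence after ≥48 hr at 37 °C. Cells: DT40 Tdp1-/- stably carrying human TDP1, 400 per well, compound exposure in the absence of CPT (DMSO vehicle).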
* = called active by the depositor; [ ] = remark or other dose. Most compounds without a hit are left out; they make up all but 19% or so of the library. Unless noted, the call rests on the fitted dose curve; in most records, active means well fitted curve in the direction sought with a large enough effect; inconclusive means small, poorly fitted or top-dose-only effect, or another doubt; inactive means no such curve, though single readings can be large; an effect the other way counts as inactive or inconclusive. Unless noted, on the % scale 0 is the no-effect control and ±100 the full control effect.

`CN(C(=O)/C=C/c1ccccc1)C1CCCCC1` gave HT1080 IDH1KD tx 10.7%, HT1080-NT tox 13.9%, DT40 TDP1 CPT -2.0%, IL1B secr inh -51.1* and TDP1 cell noCPT -21.8%.
`Nc1nc2c(ncn2COC(CO)CO)c(=O)[nH]1` gave HT1080 IDH1KD tx 8.4%, HT1080-NT tox 1.8%, DT40 TDP1 CPT 1.3µM*, IL1B secr inh 2.6 and TDP1 cell noCPT 2.59µM*.
CNC(=S)NCCc1ccccc1 was read as HT1080 IDH1KD tx 12.0%, HT1080-NT tox 15.6%, DT40 TDP1 CPT 17.7%, IL1B secr inh 6.8 and TDP1 cell noCPT 5.0%.
For CCOC(=O)C(NC(=O)Nc1ccc(Cl)cn1)(Oc1ccccc1)C(F)(F)F (stereo unspecified) the results were HT1080 IDH1KD tx -6.8%, HT1080-NT tox 16.9%, DT40 TDP1 CPT 37.2%, IL1B secr inh 1.6 and TDP1 cell noCPT 21.6%.
Cc1ccc2c(c1)CC(C)N2S(=O)(=O)c1nnc(NC(=O)c2ccccc2F)s1 (stereo unspecified) was read as DT40 TDP1 CPT -13.0% and TDP1 cell noCPT -20.6%.
Screening Cc1cc(-n2c(C)cc(C(=O)CSc3nnc4sc5ccccc5n34)c2C)no1 returned HT1080 IDH1KD tx -5.7%, HT1080-NT tox 11.1%, DT40 TDP1 CPT 16.4µM*, IL1B secr inh 25.4 and TDP1 cell noCPT inconclusive.
Screening O=C(CN1CCN(C(=O)C2CCN(C(=O)/C=C/c3ccccc3)CC2)CC1)Nc1ccc(F)cc1 returned HT1080 IDH1KD tx -2.0%, HT1080-NT tox 5.2%, DT40 TDP1 CPT inconclusive, IL1B secr inh -83.4* and TDP1 cell noCPT inconclusive.
Screening C=CCn1c(N)cc(=O)nc1SC(C)C(=O)Nc1cccc2ccccc12 (stereo unspecified) returned HT1080 IDH1KD tx 8.8%, HT1080-NT tox 12.6%, DT40 TDP1 CPT 12.3%, IL1B secr inh 3.8 and TDP1 cell noCPT 3.3%.
For CC1CC(C)CN(C(C)C(=O)Nc2cc(S(=O)(=O)N3CCCCC3)ccc2Cl)C1 (stereo unspecified) the results were HT1080 IDH1KD tx -2.5%, HT1080-NT tox -4.7%, DT40 TDP1 CPT inconclusive, IL1B secr inh -15.3 and TDP1 cell noCPT 14.6µM*.
CCOc1ccccc1NC(=O)N1CCc2ccccc2C1 was read as HT1080 IDH1KD tx 12.2%, HT1080-NT tox -0.4%, DT40 TDP1 CPT -16.4%, IL1B secr inh 39.7 and TDP1 cell noCPT -13.5%.
Screening CCOC(=O)c1ccc(NC2c3ccccc3C(=O)N2c2cccnc2)cc1 (stereo unspecified) returned HT1080 IDH1KD tx -15.3%, HT1080-NT tox -28.2%, DT40 TDP1 CPT 11.6µM*, IL1B secr inh 41.3 and TDP1 cell noCPT 10.3µM*.
CCCCCCCCSC1=CC(=O)C(OC)=C(OC)C1=O was read as HT1080 IDH1KD tx -1.1%, HT1080-NT tox 2.7%, DT40 TDP1 CPT 1.16µM*, IL1B secr inh 0.0 and TDP1 cell noCPT 1.03µM*.
For CCOc1ccc(C(=O)COC(=O)c2cc(=O)[nH]c3ccccc23)cc1 the results were HT1080 IDH1KD tx 0.8%, HT1080-NT tox -2.3%, DT40 TDP1 CPT -1.1%, IL1B secr inh 10.3 and TDP1 cell noCPT -3.8%.
Screening COCCCN=C1NN=C(c2cc(C)n(Cc3ccccc3Cl)c2C)CS1 returned HT1080 IDH1KD tx 7.31µM*, HT1080-NT tox 4.61µM*, DT40 TDP1 CPT inconclusive, IL1B secr inh inconclusive and TDP1 cell noCPT 2.31µM*.
C=CCN=c1scc(C)n1/N=C/c1ccc(O)c(O)c1 was read as HT1080 IDH1KD tx -21.2%, HT1080-NT tox -14.2%, DT40 TDP1 CPT 16.4µM*, IL1B secr inh 44.1 and TDP1 cell noCPT 7.31µM*.
For CCOC(=O)CN(C)Cc1cn(C)nc1-c1ccc(Oc2ccccc2)cc1 the results were HT1080 IDH1KD tx 7.9%, HT1080-NT tox 0.1%, DT40 TDP1 CPT inconclusive, IL1B secr inh 24.6 and TDP1 cell noCPT 13µM*.
For O=C(CSCc1ccccc1Cl)Nc1c[nH]c(=O)[nH]c1=O the results were HT1080 IDH1KD tx 4.4%, HT1080-NT tox 1.7%, DT40 TDP1 CPT -23.8%, IL1B secr inh 17.1 and TDP1 cell noCPT -6.6%.
Cc1cccc(C)c1N1CCN(c2ccc3nnc(C(F)(F)F)n3n2)CC1 was read as HT1080 IDH1KD tx inconclusive, HT1080-NT tox inconclusive, DT40 TDP1 CPT 20.6µM*, IL1B secr inh -18.7 and TDP1 cell noCPT 20.6µM*.
`OCC1OC(n2ccc3c(SCc4ccccc4)ncnc32)C(O)C1O` (stereo unspecified) gave HT1080 IDH1KD tx -18.6%, HT1080-NT tox -4.1%, DT40 TDP1 CPT -27.9%, IL1B secr inh -9.2 and TDP1 cell noCPT inconclusive.
`CC1=NN(C(N)=S)C(=O)C1N=Nc1ccc(Cl)cc1Cl` (stereo unspecified) gave HT1080 IDH1KD tx -5.1%, HT1080-NT tox -0.8%, DT40 TDP1 CPT -15.5%, IL1B secr inh -6.0 and TDP1 cell noCPT inconclusive.
For CCOC(=O)N1CCc2c(sc(NCc3sccc3C)c2C(=O)Nc2cc(OC)ccc2OC)C1 the results were DT40 TDP1 CPT -3.6% and TDP1 cell noCPT -22.7%.
`CN1CCN(CC(O)COC(c2ccc(Cl)cc2)c2ccc(Cl)cc2)CC1` (stereo unspecified) gave HT1080 IDH1KD tx inconclusive, HT1080-NT tox inconclusive, DT40 TDP1 CPT inconclusive, IL1B secr inh -21.8 and TDP1 cell noCPT inconclusive.
For CN(Cc1ccccc1)c1ccc(C(CC(N)=O)NC(=O)c2ccc(Br)cc2)cc1[N+](=O)[O-] (stereo unspecified) the results were HT1080 IDH1KD tx inconclusive, HT1080-NT tox inconclusive, DT40 TDP1 CPT inconclusive, IL1B secr inh 24.2 and TDP1 cell noCPT inconclusive.
For COCCCNC(=O)Cn1c(=O)n(Cc2ccc(F)cc2)c(=O)c2sccc21 the results were HT1080 IDH1KD tx -2.5%, HT1080-NT tox -5.2%, DT40 TDP1 CPT 12.3%, IL1B secr inh 12.5 and TDP1 cell noCPT -0.3%.
Screening COc1cc2ccccc2cc1C(=O)Nc1cc(C)ccn1 returned HT1080 IDH1KD tx -17.1%, HT1080-NT tox -14.4%, DT40 TDP1 CPT inconclusive, IL1B secr inh -56.8* and TDP1 cell noCPT inconclusive.
`COc1ccc(-c2c(C#Cc3ccsc3)c3cc(-c4ccc5[nH]ccc5c4)ccc3n2C)cc1` gave HT1080 IDH1KD tx 0.8%, HT1080-NT tox -2.4%, DT40 TDP1 CPT -23.4%, IL1B secr inh 1.5 and TDP1 cell noCPT inconclusive.
Screening C=Cc1ccc(Cn2c(=O)n(C)c(=O)c3sccc32)cc1 returned HT1080 IDH1KD tx inconclusive, HT1080-NT tox -25.2%, DT40 TDP1 CPT 3.66µM*, IL1B secr inh -26.8 and TDP1 cell noCPT inconclusive.
For c1ccc(Cn2nnc3c(N4CCc5ccccc54)ncnc32)cc1 the results were HT1080 IDH1KD tx 6.9%, HT1080-NT tox 10.8%, DT40 TDP1 CPT -8.3%, IL1B secr inh 38.7 and TDP1 cell noCPT -0.3%.
